In ChEMBL document CHEMBL3988442, “University of Dundee, Small-Polar-MMV Screening Library” (2021) one finds Percent Effect data, which are given here for eleven compounds.

Common to all, as to parameters: scale not given: direction of the effect not stated beside the values
The target of test [1] is Protein translocase subunit SecA (Escherichia coli (strain K12)) (UniProt P10408). The test can be described thus: Assay to Identify E. coli SecA ATPase Inhibitors. In kind it is functional. The note with it: 30 µM.
Protein translocase subunit SecA (Escherichia coli (strain K12)), sequence (P10408 whole entry): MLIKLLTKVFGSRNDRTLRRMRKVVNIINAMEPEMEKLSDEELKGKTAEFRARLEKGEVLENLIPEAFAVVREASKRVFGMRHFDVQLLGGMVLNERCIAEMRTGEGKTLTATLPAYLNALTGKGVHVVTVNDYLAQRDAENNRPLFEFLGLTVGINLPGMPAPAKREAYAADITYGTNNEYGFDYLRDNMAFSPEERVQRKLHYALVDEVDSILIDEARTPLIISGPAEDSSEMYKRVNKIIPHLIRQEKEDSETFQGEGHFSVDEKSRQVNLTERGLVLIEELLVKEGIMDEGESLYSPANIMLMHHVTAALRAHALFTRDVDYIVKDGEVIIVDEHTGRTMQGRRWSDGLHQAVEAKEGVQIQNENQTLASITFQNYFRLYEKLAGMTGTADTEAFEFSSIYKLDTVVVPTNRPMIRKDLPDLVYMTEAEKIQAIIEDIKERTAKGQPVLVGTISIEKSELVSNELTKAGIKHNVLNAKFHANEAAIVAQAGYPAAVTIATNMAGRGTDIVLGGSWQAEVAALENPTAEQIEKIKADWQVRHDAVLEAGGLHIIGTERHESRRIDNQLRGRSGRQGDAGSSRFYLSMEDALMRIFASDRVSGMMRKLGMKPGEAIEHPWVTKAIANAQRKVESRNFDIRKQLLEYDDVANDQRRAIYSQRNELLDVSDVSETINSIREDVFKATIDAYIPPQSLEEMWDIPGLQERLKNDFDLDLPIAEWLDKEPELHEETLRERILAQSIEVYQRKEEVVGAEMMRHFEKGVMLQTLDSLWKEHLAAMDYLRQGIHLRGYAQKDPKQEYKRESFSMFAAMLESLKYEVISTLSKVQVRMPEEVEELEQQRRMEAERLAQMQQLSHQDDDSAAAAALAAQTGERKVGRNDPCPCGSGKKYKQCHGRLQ
The target in test [2] is T1, Ubiquitin-activating enzyme e1, putative (Leishmania donovani (strain BPK282A1)) (UniProt E9BSI1).
T1 sequence (whole entry): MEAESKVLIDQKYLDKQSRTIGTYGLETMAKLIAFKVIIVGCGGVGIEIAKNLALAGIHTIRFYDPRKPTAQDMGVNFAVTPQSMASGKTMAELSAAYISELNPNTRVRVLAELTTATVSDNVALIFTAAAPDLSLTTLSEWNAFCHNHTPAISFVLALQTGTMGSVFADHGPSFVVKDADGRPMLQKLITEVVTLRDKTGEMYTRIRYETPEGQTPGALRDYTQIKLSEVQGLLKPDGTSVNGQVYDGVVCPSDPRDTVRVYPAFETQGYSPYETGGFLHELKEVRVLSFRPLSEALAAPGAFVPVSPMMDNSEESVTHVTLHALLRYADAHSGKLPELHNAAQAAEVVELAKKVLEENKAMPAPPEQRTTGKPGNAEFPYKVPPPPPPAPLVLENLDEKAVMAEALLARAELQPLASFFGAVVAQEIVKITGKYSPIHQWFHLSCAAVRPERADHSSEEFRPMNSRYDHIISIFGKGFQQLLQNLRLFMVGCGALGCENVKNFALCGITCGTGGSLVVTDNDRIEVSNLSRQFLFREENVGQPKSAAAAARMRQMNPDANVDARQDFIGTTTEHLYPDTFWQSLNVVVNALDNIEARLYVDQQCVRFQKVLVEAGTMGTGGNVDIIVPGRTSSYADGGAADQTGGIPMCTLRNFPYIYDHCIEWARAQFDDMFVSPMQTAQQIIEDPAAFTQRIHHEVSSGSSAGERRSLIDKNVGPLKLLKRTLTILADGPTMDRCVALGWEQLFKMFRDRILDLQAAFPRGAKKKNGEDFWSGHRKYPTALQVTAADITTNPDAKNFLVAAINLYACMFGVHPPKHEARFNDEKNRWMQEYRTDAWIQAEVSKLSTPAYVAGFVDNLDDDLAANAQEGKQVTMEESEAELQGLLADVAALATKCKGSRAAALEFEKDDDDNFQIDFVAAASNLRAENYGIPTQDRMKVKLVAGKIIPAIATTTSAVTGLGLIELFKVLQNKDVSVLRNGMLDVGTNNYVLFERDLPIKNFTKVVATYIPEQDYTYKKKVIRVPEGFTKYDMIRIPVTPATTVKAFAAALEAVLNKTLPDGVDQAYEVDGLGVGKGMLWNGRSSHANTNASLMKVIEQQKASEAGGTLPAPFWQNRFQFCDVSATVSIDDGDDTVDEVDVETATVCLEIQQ
The test can be described thus: Leishmania donovani Ubiquitin Activating Enzyme (LdE1). The following applies: 30 µM. In kind it is functional.

In test [3] the target is AMP-activated protein kinase, AMPK (Homo sapiens) (UniProt P54646+O43741+P54619+Q9UGJ0+Q9Y478+Q13131+Q9UGI9). In words: AMP-dependent Kinase enzyme assay. An in vitro enzyme assay that detects ADP turnover that is directly proportional to AMPK activity. This uses naive AMPK that is activated during the assay with MK-8722. In kind it is functional. The note with it: 30 µM.

The target in test [4] is Sialic acid-binding Ig-like lectin 9 (Homo sapiens) (UniProt Q9Y336). The test can be described thus: Hs-Siglec9 ALPHAscreen SOP 20170721. The following applies: 10 µM.
Sialic acid-binding Ig-like lectin 9 (Homo sapiens), sequence (Q9Y336 whole entry): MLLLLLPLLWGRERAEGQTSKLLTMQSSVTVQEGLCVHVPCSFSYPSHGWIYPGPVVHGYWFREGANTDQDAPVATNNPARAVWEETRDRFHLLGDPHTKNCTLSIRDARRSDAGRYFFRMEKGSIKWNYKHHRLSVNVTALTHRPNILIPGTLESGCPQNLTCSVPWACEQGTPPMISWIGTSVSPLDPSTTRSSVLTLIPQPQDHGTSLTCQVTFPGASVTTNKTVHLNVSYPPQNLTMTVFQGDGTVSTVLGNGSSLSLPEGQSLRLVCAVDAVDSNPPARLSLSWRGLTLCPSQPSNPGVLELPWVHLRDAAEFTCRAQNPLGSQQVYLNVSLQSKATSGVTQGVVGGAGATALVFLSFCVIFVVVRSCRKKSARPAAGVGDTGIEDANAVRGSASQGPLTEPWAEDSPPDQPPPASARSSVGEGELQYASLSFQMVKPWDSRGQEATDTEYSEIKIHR
For the next test, the system named is Trypanosoma cruzi. The test can be described thus: Trypanosoma cruzi phosphomannomutase and mannose-1-phosphate guanylyltransferase assay. In kind it is functional. The note with it: 10 µM.
Test [5] addresses T2, Arginase-2, mitochondrial (Homo sapiens) (UniProt P78540).
T2 sequence (whole entry): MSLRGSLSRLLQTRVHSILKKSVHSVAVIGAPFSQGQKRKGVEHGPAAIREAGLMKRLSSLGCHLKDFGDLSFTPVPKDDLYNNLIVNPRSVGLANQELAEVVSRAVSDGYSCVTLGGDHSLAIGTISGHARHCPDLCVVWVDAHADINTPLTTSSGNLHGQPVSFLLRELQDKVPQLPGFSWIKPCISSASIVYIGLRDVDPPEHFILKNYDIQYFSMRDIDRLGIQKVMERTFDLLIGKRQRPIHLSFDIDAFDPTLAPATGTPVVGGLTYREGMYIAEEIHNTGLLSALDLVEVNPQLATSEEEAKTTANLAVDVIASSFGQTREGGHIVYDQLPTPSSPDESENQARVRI
In words: in vitro enzyme assay to detect the production of urea directly proportional to the activity of Arginase II. Further: in the data most compounds retested in dose-response had high values. In kind it is functional. The note with it: 33.3 µM.

Test [6] concerns the target T3, Proteasome subunit beta (Trypanosoma cruzi) (UniProt O96673).
T3 sequence (whole entry): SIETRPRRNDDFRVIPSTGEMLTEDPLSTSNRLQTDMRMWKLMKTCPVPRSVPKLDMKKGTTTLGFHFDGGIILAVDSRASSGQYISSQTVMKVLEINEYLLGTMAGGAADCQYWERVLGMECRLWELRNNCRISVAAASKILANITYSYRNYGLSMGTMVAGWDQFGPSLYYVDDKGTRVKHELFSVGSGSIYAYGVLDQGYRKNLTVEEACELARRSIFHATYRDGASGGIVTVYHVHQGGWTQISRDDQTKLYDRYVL
In words: Trypanosoma cruzi proteasome chymotrypsin-like activity (TcProtChymo) assay. Further: in the data most compounds retested in dose-response had high values. In kind it is functional. The note with it: 9.37 µM.

Another test is filed under the species Homo sapiens. The test can be described thus: To identify inhibition of the IFN signalling (Jak-Stat) pathway via expression of an eGFP reporter gene under the control of an IFN-stimulated response element (ISRE) containing MxA promoter. In kind it is functional. The following applies: 30 µM. On the technique in general: A reporter such as luciferase makes a cellular process visible.

In test [7] the target is T4, Tyrosyl-tRNA synthetase, putative (Trypanosoma cruzi (strain CL Brener)) (UniProt Q4DSP6).
T4 sequence (whole entry): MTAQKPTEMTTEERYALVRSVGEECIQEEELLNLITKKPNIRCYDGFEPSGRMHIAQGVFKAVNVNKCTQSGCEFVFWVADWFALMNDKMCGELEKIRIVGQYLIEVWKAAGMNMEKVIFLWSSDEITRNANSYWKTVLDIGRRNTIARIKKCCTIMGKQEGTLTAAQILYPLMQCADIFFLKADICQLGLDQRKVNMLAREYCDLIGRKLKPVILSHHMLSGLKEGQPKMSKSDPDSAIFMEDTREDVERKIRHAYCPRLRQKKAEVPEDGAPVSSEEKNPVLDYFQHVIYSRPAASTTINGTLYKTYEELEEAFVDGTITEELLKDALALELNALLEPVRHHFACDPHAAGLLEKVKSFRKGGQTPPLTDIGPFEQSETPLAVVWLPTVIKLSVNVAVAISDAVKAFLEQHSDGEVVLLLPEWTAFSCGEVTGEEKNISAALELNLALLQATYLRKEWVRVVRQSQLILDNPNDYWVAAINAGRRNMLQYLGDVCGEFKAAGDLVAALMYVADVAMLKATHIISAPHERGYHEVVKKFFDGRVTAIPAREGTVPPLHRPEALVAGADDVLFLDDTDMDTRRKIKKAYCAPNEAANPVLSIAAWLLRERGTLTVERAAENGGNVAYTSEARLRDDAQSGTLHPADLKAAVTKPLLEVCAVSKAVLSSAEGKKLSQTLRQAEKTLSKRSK
The test can be described thus: Trypanosoma cruzi tyrosyl tRNA synthetase (TcYRS) _High Tyrosine SOP. Further: in the data most compounds retested in dose-response had high values. In kind it is functional. The note with it: 30 µM.

Test [8] concerns the target T4, Tyrosyl-tRNA synthetase, putative (Trypanosoma cruzi (strain CL Brener)). The test can be described thus: Trypanosoma cruzi tyrosyl tRNA synthetase (TcYRS) SOP. In kind it is functional. The following applies: 30 µM.
Test [9] deals with Chromo domain-containing protein 1 (Saccharomyces cerevisiae (strain ATCC 204508 / S288c) (Baker's yeast)) (UniProt P32657). The test can be described thus: ScCHD-1 Enzyme Inhibition Assay. Further: in the data most compounds retested in dose-response had high values. The note with it: 30 µM. In kind it is functional.
Chromo domain-containing protein 1 (Saccharomyces cerevisiae (strain ATCC 204508 / S288c) (Baker's yeast)), sequence (P32657 whole entry, the tested form may be a part): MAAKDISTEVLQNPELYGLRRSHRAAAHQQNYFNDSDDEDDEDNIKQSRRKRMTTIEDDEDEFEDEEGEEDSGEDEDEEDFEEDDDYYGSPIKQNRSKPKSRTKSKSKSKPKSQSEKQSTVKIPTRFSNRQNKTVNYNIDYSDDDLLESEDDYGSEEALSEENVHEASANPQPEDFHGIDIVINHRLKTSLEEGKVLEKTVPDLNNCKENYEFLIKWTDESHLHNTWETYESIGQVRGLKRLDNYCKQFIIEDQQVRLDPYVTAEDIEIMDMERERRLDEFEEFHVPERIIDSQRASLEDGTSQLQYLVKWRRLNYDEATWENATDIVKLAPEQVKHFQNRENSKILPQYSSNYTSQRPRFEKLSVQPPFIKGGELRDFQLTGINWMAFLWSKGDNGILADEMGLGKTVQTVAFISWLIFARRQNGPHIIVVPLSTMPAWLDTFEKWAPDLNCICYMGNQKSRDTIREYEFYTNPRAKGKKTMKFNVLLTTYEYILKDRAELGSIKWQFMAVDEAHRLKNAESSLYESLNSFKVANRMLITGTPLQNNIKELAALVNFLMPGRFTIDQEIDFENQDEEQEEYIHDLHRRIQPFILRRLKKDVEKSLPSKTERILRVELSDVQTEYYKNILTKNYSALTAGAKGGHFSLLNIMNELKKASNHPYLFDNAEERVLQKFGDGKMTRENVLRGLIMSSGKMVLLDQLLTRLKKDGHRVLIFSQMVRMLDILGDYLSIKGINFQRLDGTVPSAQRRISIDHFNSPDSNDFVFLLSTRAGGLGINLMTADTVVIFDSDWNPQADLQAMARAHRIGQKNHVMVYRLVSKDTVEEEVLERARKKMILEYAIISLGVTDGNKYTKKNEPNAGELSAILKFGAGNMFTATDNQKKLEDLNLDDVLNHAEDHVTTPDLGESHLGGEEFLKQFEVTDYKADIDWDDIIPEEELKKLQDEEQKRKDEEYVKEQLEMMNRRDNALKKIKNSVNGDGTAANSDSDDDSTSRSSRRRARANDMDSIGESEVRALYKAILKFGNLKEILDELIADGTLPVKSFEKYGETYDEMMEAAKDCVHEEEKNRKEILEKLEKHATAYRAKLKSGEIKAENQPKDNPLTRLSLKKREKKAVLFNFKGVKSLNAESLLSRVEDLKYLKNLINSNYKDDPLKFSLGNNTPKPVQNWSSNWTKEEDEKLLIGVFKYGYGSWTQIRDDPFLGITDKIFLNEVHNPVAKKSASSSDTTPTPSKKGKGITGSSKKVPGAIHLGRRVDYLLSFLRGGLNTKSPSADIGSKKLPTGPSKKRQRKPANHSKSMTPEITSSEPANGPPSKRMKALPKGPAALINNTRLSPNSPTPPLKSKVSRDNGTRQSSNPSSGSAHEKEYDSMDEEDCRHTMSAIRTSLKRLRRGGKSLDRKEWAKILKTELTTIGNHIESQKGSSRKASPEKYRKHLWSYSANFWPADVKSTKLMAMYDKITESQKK

For some of these results: Measured potencies and affinities stand elsewhere.

In the case of `CSc1cccc(CN(C)C(=O)C2CC(=O)N(CCN(C)C)C2)c1` (stereo unspecified), the Percent Effect in test [1] was 0.893%; in test [2], 10.7%; in [3] it was -12.1%; in test [4], 4.56%; with Trypanosoma cruzi, 4.38%; in test [5], 18.2%. Besides, the Percent Effect was 18.1% in test [6]; 29.9% in the test listed under Homo sapiens; 8.2% in test [7]; 16.1% in test [8]; -0.611% in [9].
For `CC(C)(C)C(=O)NCCC(=O)NC(C)(C)c1ccc2c(c1)OCCO2`, the Percent Effect in test [1] is -1.46%; in test [2], -5.48%; in test [3] it was 12.2%; in test [4] it was -1.99%; in the test with Trypanosoma cruzi, -0.783%; in [5], 5%. Also, the Percent Effect is 4.44% in [6]; -3.61% in the test listed under Homo sapiens; 2.15% in test [7]; 5% in [8]; 1.77% in [9].
As to `O=C(NCc1cc[nH]n1)NC1CCCN(c2ncccn2)C1` (stereo unspecified), the Percent Effect in [1] is -1.16%; in test [2], 10.5%; in [3] it was 6.14%; in [4] it was -0.458%; in the test with Trypanosoma cruzi, -4.58%; in [5] it was -4.73%. For the same compound, the Percent Effect in test [6] is 16%; in the test listed under Homo sapiens it was -3.24%; in test [7], 4.25%; in [8], 13%; in test [9], -5.61%.
On to `Cc1noc2ncc(C(=O)N3CCCC3c3cnn(C)c3)cc12` (stereo unspecified), for which the Percent Effect in test [1] is -1.99%; in [2], 2.53%; in test [3], -1.98%; in [4], -2%; in the test with Trypanosoma cruzi it was -2.17%; in [5], -3.42%. The Percent Effect is 3.52% in [6]; 12% in the test filed under Homo sapiens; -3.45% in [7]; -1.27% in [8]; -2.49% in test [9].
On to `CC(C)C(=O)NCCNc1nccc(-c2cc(C(=O)O)ccn2)n1`, for which the Percent Effect is -4.2% in test [1]; 19.2% in test [2]; -3.6% in test [3]; 15% in [4]; 2.74% in the test on Trypanosoma cruzi; 6.82% in test [5]. In addition, the Percent Effect was 13.1% in test [6]; 2.74% in the test filed under Homo sapiens; 9.68% in [7]; 20% in [8]; -5.35% in test [9].
For `O=C(CCNC(=O)c1ccoc1)NCc1ccccc1F`, the Percent Effect in test [1] is 2.18%; in test [2], 13%; in test [3] it was 3.8%; in test [4] it was -2.98%; with Trypanosoma cruzi, -2.45%; in test [5], 6.53%. Moreover, the Percent Effect in test [6] was 19.5%; in the test listed under Homo sapiens, 24%; in [7], 5.71%; in test [8], 18.8%; in test [9], -3.8%.
Turning to `Cc1ccccc1CCNC(=O)C1CC(=O)N(CC(F)(F)F)C1` (stereo unspecified), the Percent Effect was -3.95% in test [1]; 24.3% in [2]; -20.9% in test [3]; -4.07% in [4]; 1.42% with Trypanosoma cruzi; -21.2% in test [5]. Moreover, the Percent Effect in [6] is 10.1%; in the test filed under Homo sapiens, 25.2%; in test [7], 5.42%; in test [8], 18.5%; in test [9], -11.1%.
In the case of `CC(NC(=O)C1=NN(C)C(=O)CC1)c1ccc(Cl)cc1Cl` (stereo unspecified), the Percent Effect in [1] was -2.53%; in test [2], 16.4%; in [3], 8.07%; in test [4], 9.9%; in the test with Trypanosoma cruzi it was 2.74%; in test [5], 8.64%. Also, the Percent Effect is 11.9% in [6]; 16.3% in the test listed under Homo sapiens; 2.15% in test [7]; 20% in test [8]; -7.04% in test [9].
Take `O=C(c1cnc(C2CC2)s1)N1CCCCC1Cn1cccn1` (stereo unspecified): the Percent Effect in test [1] is -2.96%; in [2], 1.27%; in test [3] it was 4.54%; in [4], -0.611%; with Trypanosoma cruzi, -1.13%; in [5] it was -3.23%. The Percent Effect in test [6] was 12.9%; in the test filed under Homo sapiens, -2.91%; in [7], 2.08%; in test [8], 7.59%; in test [9], -0.92%.
Take `Cn1cnc2c1CCN(Cc1nc(COc3ccc(F)cc3)no1)C2`: the Percent Effect is -9.01% in test [1]; 7.89% in [2]; 3.1% in test [3]; 1.46% in [4]; -5.7% in the test on Trypanosoma cruzi; 1.44% in test [5]. Moreover, the Percent Effect in [6] was 7.19%; in the test listed under Homo sapiens it was 10.3%; in [7] it was 0.493%; in test [8] it was -6.17%; in test [9], -0.821%.
Regarding `O[C@H]1CCN(Cc2ccoc2)[C@H]1Cc1cccnc1`, the Percent Effect in [1] was -6.91%; in [2] it was 0%; in test [3], 3.99%; in [4] it was -6.85%; with Trypanosoma cruzi, -1.16%; in [5] it was -54.7%. Also, the Percent Effect in test [6] was 5.47%; in the test filed under Homo sapiens, 13.5%; in [7], 4.17%; in test [8], 2.5%; in [9], -9.55%.
